Our source for the inhibition values is PubChem BioAssay AID743269 (The Scripps Research Institute Molecular Screening Center, 2014).

About 2,400 (0.65%) of roughly 370,000 compounds were called active. For the sample, actives were picked, then their nearest neighbours and some compounds at random. Values without a mark were called inactive.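 Rule for the calls: active = inhibition above the screen-wide mean plus 3 SD (cut at about 13% in these data); inactive = the rest.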

In this assay the test system is HIV-1 integrase (with human LEDGF/p75). The assay is described as follows: blockers of LEDGF/p75-dependent integrase strand transfer – biochemical, TR-FRET, high throughput, primary screen (AID 743269).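 Note: signal is the Cy5 over europium emission ratio at 671 and 618 nm; 0% = plate median of compound wells.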 The conditions noted are these: TR-FRET IN-LEDGF/p75 DNA integration, Eu/Cy5; at 3.7 µM; hits give high values. (In general: TR-FRET usually uses a lanthanide donor and a delayed reading to cut background.)
For orientation: inhibition means the relative decrease from the control value, in per cent. Consider `COC(=O)[C@]12C[C@H](CC(=O)NCC34CC5CC(CC(C5)C3)C4)C(=O)N(Cc3ccc(Cl)cc3Cl)C1=C[C@H](COCc1ccccc1)O[C@@H]2C`, for which the inhibition is -4.42%.

In the case of `O=C(COC(=O)c1cc(S(=O)(=O)N2CCOCC2)ccc1F)NC1CC1`, the inhibition is 1.33%. The figure for `C=CCN1C(=O)C(O)(CC(=O)c2ccccn2)c2ccccc21` (centres undefined) is 15.4% (active); for `CCn1c(SCC(C)=O)nc2sc3c(c2c1=O)CCCC3` it is 4.15%. The value for `OCCN1CCOCCOCCN(CCO)CCN(CCO)CC1` was -1.91%.

For `O=C(N/C(=C\c1ccc(O)cc1)C(=O)N1CCCCC1)c1ccccc1`, the inhibition was 3.65%. The figure for `Cc1cc(SCC(=O)NCCN2C(=O)CSC2=O)nc2ccccc12` is 24.8% (active). Regarding `CCC[C@H]1C(=O)CC[C@@]23CCCN2C(=O)CCC[C@@H]13`, the inhibition is 0.78%.

Consider `COc1ccc2[nH]c3c(C)c4cc[n+](C)cc4c(C)c3c2c1`, for which the inhibition was 28% (active). The value for `COc1cccc(N2CCN(CC(=O)N(C)Cc3ccc(F)cc3)CC2)c1` was -2.54%; that for `COC(=O)[C@]12C[C@H](CC(=O)NCc3ccccc3)C(=O)N(CCC3=CCCCC3)C1=C[C@H](C(C)C)O[C@@H]2C1CC1` was -3.27%. The value for `CCCC1CCC2(CCCN2CCOC(=O)NCc2ccccc2)CC1` (centres undefined) was -0.38%; that for `CC(C)C(C#CC1CC1)N(Cc1ccc2c(c1)OCO2)C(N)=NC(=O)/C=C/c1cccc(C(F)(F)F)c1` (centres undefined) was -0.12%; that for `O=C(CCl)NC1CCCCN(Cc2cccc(C(F)(F)F)c2)C1=O` (centres undefined) was 0.3%. For the compound `CC(C)(C)C1C/C(=C/c2ccco2)C(=O)/C(=C/c2ccco2)C1` (centres undefined), the inhibition was 79.5% (active). The value for `CCOc1ccc(Oc2c(Cl)cnn(-c3ccc(C)cc3)c2=O)cc1` was -2.65%.

As for `COc1cc(/C=C2\CCCc3c2nc2ccccc2c3C(=O)O)cc(Cl)c1O`, the inhibition is 30.4% (active). The value for `CN(CCc1ccccc1)C(=O)Cn1nc(-c2ccccc2)ccc1=O` was -1.71%; that for `CN(C)[C@H]1CCN(c2cccc3c2S(=O)(=O)N2CC[C@H](C2)O3)C1` was 2.98%; that for `Cc1ccccc1NC(=O)COC(=O)c1ccc(Sc2ncn[nH]2)c([N+](=O)[O-])c1` was -3.54%. With `CCOC(=O)c1c(C)oc2cc(Sc3ccccc3)c(O)c(O)c12`, the inhibition was 23.4% (active). As to `C[C@@H]1COc2cccc(N3CCCC3)c2S(=O)(=O)N1C`, the inhibition is -1.59%. The value for `O=C(CNS(=O)(=O)c1ccccc1F)N1CCN(c2ccccn2)CC1` was -3.63%; that for `COc1cc(NC(=O)COC(=O)c2cnc(C)cn2)c(C)cc1[N+](=O)[O-]` was -1.79%. On to `CC1(C(=O)NCc2ccc3c(c2)OCO3)CCN1CCc1ccccc1` (centres undefined), for which the inhibition was 3.29%. The figure for `CCOC(=O)c1ccn(-c2nc(-c3ccco3)cc(C(F)(F)F)n2)n1` is -1.1%. The figure for `CN(C)Cc1cn(-c2ccc(-c3noc4c3C(=O)N(CC(=O)N3CCOCC3)CC4)cc2)nn1` is -1.95%. For the compound `COc1cccc(CSc2nnc(-c3cccnc3)n2Cc2ccccc2)c1`, the inhibition was -2.05%. The figure for `COC(CNC(=O)[C@H](Cc1ccccc1)NC1(C(=O)NC2CCCCC2)CCCCC1)OC` is 2.51%. The value for `Oc1c(C=Nc2cccc3nsnc23)ccc2ccccc12` was 25.6% (active). In the case of `O=C(NC1CCCCN(Cc2ccc(Cl)cc2)C1=O)c1ccc(Br)cc1` (centres undefined), the inhibition is 2.38%. The figure for `COc1ccc(C2CC(c3cccs3)=NN2C(=O)COC(=O)c2cc3ccccc3cc2O)cc1OC` (centres undefined) is 23% (active); for `C=CCN1C(=O)[C@@H](CC(=O)N2CCN(C(=O)c3ccco3)CC2)[C@]2(C(=O)OC)CCCCC=C12` it is -3.78%. The value for `CCOc1ccc(-n2c(SCC(=O)Nc3cc(C)c(NC(=O)c4ccccc4)cc3OC)nnc2-c2cccc(Cl)c2)cc1` was -4.78%. The value for `O=C(CSc1nc2sc3c(c2c(=O)n1-c1ccccc1)CCCC3)NN=Cc1ccc(OCc2ccccc2)cc1` was -1.95%; that for `Cc1ccccc1NC(=O)Cn1nnc(-c2ccccc2F)n1` was 3.47%. Take `Cc1c(C#N)c(NC(=O)c2ccccc2)n(Cc2ccccc2)c1C`: the inhibition was 0.96%. The figure for `CCOc1ccc(CN2CCN(Cc3ccc(C)o3)CC2CCO)cc1` (centres undefined) is -3.16%; for `COC(=O)c1cc(OC)c(OC)cc1NC(=O)CSc1ccc(C)cc1` it is -3.23%.

As to `COC(=O)C1CN(Cc2cn(Cc3ccc(F)cc3)nn2)CCS(=O)(=O)N1Cc1ccc(Cl)cc1` (centres undefined), the inhibition is 0.07%.

Turning to `CC(=O)Nc1ccc(NC(=O)CSc2nnc(COc3ccccc3C)n2CC2CCCO2)cc1` (centres undefined), the inhibition was -8.13%. As for `COc1ccc(C(C)=O)cc1CSc1nc2nc(C)cc(C)n2n1`, the inhibition was -4%.

Turning to `Cc1ccc(S(=O)(=O)N2CCN(C)CC2)cc1C(=O)NC1CCCCC1`, the inhibition is 2.41%. The figure for `O=C(NC1CCCC1)C1CSCCS(=O)(=O)N1Cc1ccccc1` (centres undefined) is 0.83%; for `CCOC(=O)c1cnc2sccn2c1=O` it is 2.78%; for `CCN1CCN(C(=O)C2CCN(S(=O)(=O)c3cc(Cl)ccc3Cl)CC2)CC1` it is 1.63%. The figure for `CCn1nc(C)c(CN2CCN(Cc3ccc(OC)c(C)c3C)C(CCO)C2)c1C` (centres undefined) is 13.4% (active); for `O=C(Cc1coc2ccc3ccccc3c12)NCc1cccs1` it is 0.4%; for `Cc1cc(NS(=O)(=O)c2ccc(NC(=O)CSc3nnc(-c4ccc(C(C)(C)C)cc4)n3Cc3ccco3)cc2)nc(C)n1` it is 2.06%. The figure for `Cc1ccccc1CN1CCCCC(NC(=O)Nc2ccccc2F)C1=O` (centres undefined) is -1.11%; for `COc1ccc(Cn2cc(CN3[C@@H](CC(C)C)COc4cc(Br)ccc4S3(=O)=O)nn2)cc1` it is 3.34%; for `Cc1ccc(C)c(-c2nnc(NC(=O)CS(=O)(=O)c3ccccc3)o2)c1` it is -2.12%. On to `C#CCNC(=O)C[C@H]1C[C@@]2(C(=O)OC)C(=C[C@H](C(C)C)O[C@@H]2C2CC2)N(Cc2ccco2)C1=O`, for which the inhibition was 0.25%. In the case of `CCCCCCN1CCS(=O)(=O)N(Cc2ccc(C(F)(F)F)cc2)C(C(=O)OC)C1` (centres undefined), the inhibition was -2.95%.
